Data reported in PubChem BioAssay (Tox21).
Values without a mark were called inactive. Records with an inconclusive call do not appear. Entries that show only a call come without a potency. Active and inactive are the calls of the source. Unless noted, calls come from the whole dose curve.

Columns and labels:
[1] = qHTS assay to identify small molecule agonists of the sonic hedgehog signaling (Shh) pathway (AID 1259368); note: nearly all actives have a fitted effect of over 15% in size; note: potency is the fitted concentration of half-maximal effect
Method in brief: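 Cells of a mouse NIH/3T3 clone stably expressing luciferase under the Gli1 transcriptional response element are exposed to test chemicals for 24 hr at 37 C. Pathway activation is detected as a rise in luminescence.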

[2] = qHTS assay to identify small molecule antagonists of the sonic hedgehog signaling (Shh) pathway (AID 1259369); note: nearly all actives have a fitted effect of over 45% in size; note: potency is the fitted concentration of half-maximal effect
Method in brief: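 Cells are plated and held 4hr at 37 C, compounds (DMSO) are pinned in, conditioned medium is added to stimulate the pathway, and after 24hr luciferase reagent is added for 30min before luminescence is read.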

[3] = molecular target: Estrogen receptor beta (Homo sapiens) (UniProt Q92731); test: qHTS assay to identify small molecule agonists of the estrogen receptor beta (ER-beta) signaling pathway (AID 1259377; active = well fitted activation curve with a large enough effect in the signal ratio in the repeat runs, not every such curve was filed as active; the % refers to the signal ratio)
Method in brief: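 ER-beta-UAS-bla HEK293T (GripTite) cells carrying a UAS-driven beta-lactamase reporter, in medium with 2% charcoal-stripped FBS, were exposed to compounds for 16 hr at 37C; LiveBLAzer B/G FRET substrate was then added and fluorescence read after 2 hours at room temperature.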

[4] = molecular target: Estrogen receptor beta (Homo sapiens) (UniProt Q92731); test: qHTS assay to identify small molecule antagonists of the estrogen receptor beta (ER-beta) signaling pathway (AID 1259378; active = well fitted inhibition curve with a large enough effect in the signal ratio in the repeat runs, not every such curve was filed as active; the % refers to the signal ratio)
Method in brief: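 Antagonist mode: compounds added to beta-lactamase reporter HEK293T ER-beta-UAS cells stimulated with E2 (1nM final), 16 hr at 37C. LiveBLAzer B/G FRET substrate, 2 hours room temperature, fluorescence read-out.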

[5] = qHTS assay to identify small molecule agonists of the estrogen receptor beta (ER-beta) signaling pathway - cell viability counter screen (AID 1259380; active = well fitted curve in the direction sought with a large enough effect in the repeat runs; an effect the other way counts as inactive or inconclusive; note: nearly all actives have a fitted effect of over 30% in size)
Method in brief: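 Cytotoxicity is measured in parallel with the reporter screen: after 16 hr compound exposure at 37C and a 2 hr LiveBLAzer step, CellTiter-Glo is added to the same ER-beta-UAS-bla HEK293T wells and luminescence read after 30 min.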

[6] = molecular target: Androgen receptor (Homo sapiens) (UniProt P10275); test: qHTS assay to identify small molecule agonists of the androgen receptor (AR) signaling pathway in the presence of an antagonist (AID 1259381); note: nearly all actives have a fitted effect of over 15% in size; note: potency is the fitted concentration of half-maximal effect
Method in brief: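 Agonist-mode confirmation screen: human MDA-kb2 cells stably expressing luciferase under an MMTV promoter bearing AR and GR response elements, co-treated with 3.0uM nilutamide (final). Luminescence measured after 16hr compound incubation.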

[7] = qHTS assay to identify small molecule antagonists of the estrogen receptor beta (ER-beta) signaling pathway - cell viability counter screen (AID 1259382; active = well fitted curve in the direction sought with a large enough effect in the repeat runs; an effect the other way counts as inactive or inconclusive; note: series mostly up to about 92 µM; nearly all actives have a fitted effect of over 55% in size)
Method in brief: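 Cytotoxicity counter screen multiplexed with the beta-lactamase antagonist assay: GripTite HEK293T ER-beta-bla cells were treated 16 hr with test chemicals in the presence of 1nM 17-beta-estradiol, and viability was measured by CellTiter-Glo.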

[8] = molecular target: Estrogen receptor (Homo sapiens) (UniProt P03372); test: qHTS assay to identify small molecule agonists of the estrogen receptor alpha (ER-alpha) signaling pathway in the presence of an antagonist (AID 1259383); note: top concentration of the series differs between compounds; nearly all actives have a fitted effect of over 15% in size
Method in brief: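 Agonist-mode confirmation in the presence of the ER antagonist ICI-182,780 at 10.0nM final. Breast-derived VM7Luc4E2 reporter cells were exposed to compounds for 22hr, and ERE-driven luciferase was quantified by luminescence.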

[9] = qHTS assay to identify small molecule agonists or antagonists of the thyroid stimulating hormone receptor (TSHR) signaling pathway - wild type cell line counter screen (AID 1259384)
Method in brief: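 Counter screen in untransfected Hek293: compounds (15-point titration, triplicate) plus phosphodiesterase inhibitor Ro20-1724 added after 18 h plating; 30 min RT. Intracellular cAMP via competitive d2/cryptate immunoassay, 1 h incubation.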

[10] = molecular target: Thyrotropin receptor (Homo sapiens) (UniProt P16473); test: qHTS assay to identify small molecule antagonists of the thyroid stimulating hormone receptor (TSHR) signaling pathway (AID 1259385); note: nearly all actives have a fitted effect of over 20% in size
Method in brief: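 Antagonist mode: compound-treated TSHR-expressing HEK293 cells were stimulated with 1.5 ng/mL TSH (final) in presence of Ro20-1724 for 30 min at RT. HTRF cAMP detection after 1 h; each compound tested at 15 concentrations, triplicate.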

[11] = qHTS assay to identify small molecule agonists of the estrogen receptor alpha (ER-alpha) signaling pathway in the presence of an antagonist - cell viability counter screen (AID 1259386; active = well fitted curve in the direction sought with a large enough effect in the repeat runs; an effect the other way counts as inactive or inconclusive;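 note: series mostly up to about 92 µM; cells exposed to compounds for 22 h at 37 °C before the viability read; nearly all actives have a fitted effect of over 30% in size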)
Method in brief: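 Cytotoxicity was measured in parallel with the ERE-luciferase agonist screen, in the same wells. The cells were VM7Luc4E2, which endogenously express ER-alpha, and treatment was with compounds plus 10.0nM ICI-182,780 for 22hr.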

[12] = molecular target: Progesterone receptor (Homo sapiens) (UniProt P06401); test: qHTS assay to identify small molecule agonists of the progesterone receptor (PR) signaling pathway (AID 1346784); note: nearly all actives have a fitted effect of over 30% in size
Method in brief: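 PR-UAS-bla HEK 293T cells carrying a UAS-driven beta-lactamase reporter were seeded in medium with 2% charcoal-stripped FBS, preincubated 6 hr at 37C, then exposed to compounds in DMSO for 16 hr; agonism was read by LiveBLAzer B/G FRET fluorescence.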

[13] = molecular target: Progesterone receptor (Homo sapiens) (UniProt P06401); test: qHTS assay to identify small molecule antagonists of the progesterone receptor (PR) signaling pathway (AID 1346795; active = well fitted inhibition curve with a large enough effect in the signal ratio in the repeat runs, not every such curve was filed as active; the % refers to the signal ratio)
Method in brief: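 PR-UAS-bla HEK293T cells carrying a UAS-driven beta-lactamase reporter were plated in medium with 2% charcoal-stripped FBS and rested 6 hr at 37C. Compounds were added with 1 nM R5020 (final) for 16 hr, then FRET substrate loaded 2 hr at room temperature.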

[14] = qHTS assay to identify small molecule agonists of the progesterone receptor (PR) signaling pathway - cell viability counter screen (AID 1346799); note: nearly all actives have a fitted effect of over 45% in size
Method in brief: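 PR-UAS-bla HEK293T cells, 3,000 per well in medium with 2% charcoal-stripped FBS, were preincubated 6 hr at 37C, then exposed to compounds for 16 hr; viability was read as CellTiter-Glo luminescence after 30 min at room temperature.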

[15] = qHTS assay to identify small molecule antagonists of the TGF-beta/Smad signaling pathway - cell viability counter screen (AID 1346824; active = well fitted curve in the direction sought with a large enough effect in the repeat runs; an effect the other way counts as inactive or inconclusive; note: nearly all actives have a fitted effect of over 50% in size)
Method in brief: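 Cytotoxicity counter-screen run in the same wells as the beta-lactamase Smad reporter read: CellTiter-Glo luminescence after 30 min at room temperature. HEK 293T SBE-bla cells had 5 hr compound exposure at 37 C with TGF-beta1 (0.25 ng/mL stock).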

[16] = qHTS assay to identify small molecule agonists of the TGF-beta/Smad signaling pathway - cell viability counter screen (AID 1346829; active = well fitted curve in the direction sought with a large enough effect in the repeat runs; an effect the other way counts as inactive or inconclusive; note: top concentration of the series differs between compounds; nearly all actives have a fitted effect of over 45% in size)
Method in brief: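 Luminescence from CellTiter-Glo, read after a 30 min room-temperature incubation, gives cell viability of SBE-bla HEK 293T cells treated 5 hr with compounds at 37 C.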

[17] = qHTS assay to identify small molecule agonists of the TGF-beta/Smad signaling pathway (AID 1346859; active = well fitted activation curve with a large enough effect in the signal ratio in the repeat runs, not every such curve was filed as active; the % refers to the signal ratio; note: series mostly up to about 77 µM)
Method in brief: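 HEK 293T cells stably carrying a beta-lactamase reporter driven by the Smad binding element were seeded overnight, exposed to DMSO-dissolved compounds for 5 hr at 37 C, 5% CO2, then loaded with FRET substrate for 2 hr at room temperature.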

[18] = molecular target: Thyrotropin-releasing hormone receptor (Homo sapiens) (UniProt P34981); test: qHTS assay to identify small molecule antagonists of the thyrotropin-releasing hormone receptor (TRHR) signaling pathway (AID 1346877; active = well fitted inhibition curve with a large enough effect in the repeat runs, not every such curve was filed as active; note: series mostly up to about 51 µM)
Method in brief: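 Antagonism is measured as suppression of the calcium response to 1 nM TRH in TRHR-HEK293 cells that have been dye-loaded for 2 h at 37 °C after overnight plating. Each compound is tested at 15 concentrations in triplicate.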

[19] = qHTS assay to identify small molecule antagonists of the progesterone receptor (PR) signaling pathway - cell viability counter screen (AID 1346798; active = well fitted curve in the direction sought with a large enough effect in the repeat runs; an effect the other way counts as inactive or inconclusive; note: series mostly up to about 92 µM; nearly all actives have a fitted effect of over 50% in size)
Method in brief: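 PR-UAS-bla HEK293T cells in medium with 2% charcoal-stripped FBS were treated with compounds plus R5020 for 16 hr at 37C. Cell viability was then read by CellTiter-Glo luminescence after 30 min at room temperature in the same wells.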

[20] = qHTS assay to identify small molecule agonists of the androgen receptor (AR) signaling pathway in the presence of an antagonist - cell viability counter screen (AID 1259379; active = well fitted curve in the direction sought with a large enough effect in the repeat runs; an effect the other way counts as inactive or inconclusive;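 note: MDA-kb2 human breast cancer cells carrying an MMTV luciferase reporter; series mostly up to about 92 µM; nearly all actives have a fitted effect of over 25% in size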)
Method in brief: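 Cytotoxicity is assessed by CellTiter-Fluor in MDA-kb2 cells carrying an MMTV-driven luciferase reporter. Cells receive 3.0uM nilutamide plus compounds at 15 concentrations and incubate 16 hr at 37C without CO2 before fluorescence reading.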

Chain of Thyrotropin-releasing hormone receptor (Homo sapiens) (P34981 whole entry, looked up): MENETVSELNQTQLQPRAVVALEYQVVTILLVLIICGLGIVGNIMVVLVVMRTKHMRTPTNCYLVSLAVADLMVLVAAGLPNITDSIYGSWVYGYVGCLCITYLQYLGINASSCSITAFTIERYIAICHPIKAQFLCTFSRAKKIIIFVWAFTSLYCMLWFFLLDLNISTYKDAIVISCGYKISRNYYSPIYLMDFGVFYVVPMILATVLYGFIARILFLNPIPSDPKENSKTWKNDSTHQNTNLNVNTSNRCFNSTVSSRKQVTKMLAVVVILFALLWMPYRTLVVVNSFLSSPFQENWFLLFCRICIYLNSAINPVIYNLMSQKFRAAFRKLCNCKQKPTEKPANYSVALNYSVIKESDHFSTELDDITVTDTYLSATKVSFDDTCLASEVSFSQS
Chain of Thyrotropin receptor (Homo sapiens) (P16473 whole entry, looked up): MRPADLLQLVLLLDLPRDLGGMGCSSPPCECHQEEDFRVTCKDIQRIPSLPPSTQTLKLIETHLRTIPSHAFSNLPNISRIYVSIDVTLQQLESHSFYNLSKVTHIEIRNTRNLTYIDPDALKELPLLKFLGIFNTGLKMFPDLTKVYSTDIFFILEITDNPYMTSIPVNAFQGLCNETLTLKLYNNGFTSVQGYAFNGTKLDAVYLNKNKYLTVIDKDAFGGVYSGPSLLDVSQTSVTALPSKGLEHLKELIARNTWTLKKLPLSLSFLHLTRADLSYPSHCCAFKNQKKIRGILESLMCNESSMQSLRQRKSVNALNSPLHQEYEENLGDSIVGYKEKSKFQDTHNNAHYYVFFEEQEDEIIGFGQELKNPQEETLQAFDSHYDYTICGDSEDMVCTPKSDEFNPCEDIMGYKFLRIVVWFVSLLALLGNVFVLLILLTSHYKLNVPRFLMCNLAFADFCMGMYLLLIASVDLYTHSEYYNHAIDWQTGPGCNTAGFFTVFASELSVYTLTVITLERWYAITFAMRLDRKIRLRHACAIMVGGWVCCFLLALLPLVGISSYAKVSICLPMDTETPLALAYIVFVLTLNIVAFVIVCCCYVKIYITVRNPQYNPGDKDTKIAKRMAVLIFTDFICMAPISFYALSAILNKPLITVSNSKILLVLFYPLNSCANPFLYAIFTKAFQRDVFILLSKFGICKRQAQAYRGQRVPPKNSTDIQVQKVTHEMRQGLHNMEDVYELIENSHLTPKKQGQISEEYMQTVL
Chain of Progesterone receptor (Homo sapiens) (P06401 whole entry, looked up): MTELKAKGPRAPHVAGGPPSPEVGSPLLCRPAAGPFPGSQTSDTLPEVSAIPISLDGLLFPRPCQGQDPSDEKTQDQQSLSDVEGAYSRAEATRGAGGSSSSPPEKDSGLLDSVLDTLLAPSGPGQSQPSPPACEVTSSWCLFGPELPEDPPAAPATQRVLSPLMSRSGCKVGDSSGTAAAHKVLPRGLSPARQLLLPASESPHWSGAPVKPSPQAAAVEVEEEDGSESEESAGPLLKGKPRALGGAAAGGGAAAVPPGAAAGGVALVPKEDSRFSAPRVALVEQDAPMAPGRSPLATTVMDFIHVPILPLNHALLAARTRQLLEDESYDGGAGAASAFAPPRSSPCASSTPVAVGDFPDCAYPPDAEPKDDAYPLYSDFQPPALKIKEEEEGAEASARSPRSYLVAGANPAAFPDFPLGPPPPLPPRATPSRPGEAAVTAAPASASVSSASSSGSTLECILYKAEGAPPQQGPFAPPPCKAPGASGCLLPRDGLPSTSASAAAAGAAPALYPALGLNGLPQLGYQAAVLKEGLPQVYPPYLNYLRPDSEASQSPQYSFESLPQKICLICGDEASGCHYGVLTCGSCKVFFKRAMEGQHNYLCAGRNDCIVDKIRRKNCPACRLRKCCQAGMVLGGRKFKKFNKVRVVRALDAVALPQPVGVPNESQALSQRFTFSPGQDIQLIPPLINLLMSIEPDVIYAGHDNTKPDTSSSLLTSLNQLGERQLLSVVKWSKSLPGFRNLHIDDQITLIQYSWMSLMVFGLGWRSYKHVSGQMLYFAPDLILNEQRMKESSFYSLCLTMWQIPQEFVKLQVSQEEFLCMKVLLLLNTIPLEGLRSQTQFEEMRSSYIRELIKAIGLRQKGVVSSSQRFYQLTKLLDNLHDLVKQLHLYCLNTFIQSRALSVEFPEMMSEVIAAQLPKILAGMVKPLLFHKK
Chain of Estrogen receptor (Homo sapiens) (P03372 whole entry, looked up): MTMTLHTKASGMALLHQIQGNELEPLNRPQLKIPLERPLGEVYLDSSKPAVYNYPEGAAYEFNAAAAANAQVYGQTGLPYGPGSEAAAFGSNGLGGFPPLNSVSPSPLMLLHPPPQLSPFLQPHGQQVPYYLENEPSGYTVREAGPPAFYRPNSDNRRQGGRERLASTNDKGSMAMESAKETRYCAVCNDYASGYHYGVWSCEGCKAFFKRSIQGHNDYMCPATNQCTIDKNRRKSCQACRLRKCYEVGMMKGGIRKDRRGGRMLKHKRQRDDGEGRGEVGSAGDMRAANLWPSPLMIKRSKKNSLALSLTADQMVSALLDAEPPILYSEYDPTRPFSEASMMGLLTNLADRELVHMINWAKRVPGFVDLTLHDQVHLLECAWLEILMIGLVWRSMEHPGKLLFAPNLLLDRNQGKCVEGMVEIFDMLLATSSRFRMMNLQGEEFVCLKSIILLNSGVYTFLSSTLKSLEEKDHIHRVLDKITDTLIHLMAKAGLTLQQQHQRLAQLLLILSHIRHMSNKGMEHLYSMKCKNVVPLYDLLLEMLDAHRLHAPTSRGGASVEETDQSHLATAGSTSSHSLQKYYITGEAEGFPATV
Chain of Estrogen receptor beta (Homo sapiens) (Q92731 whole entry, looked up): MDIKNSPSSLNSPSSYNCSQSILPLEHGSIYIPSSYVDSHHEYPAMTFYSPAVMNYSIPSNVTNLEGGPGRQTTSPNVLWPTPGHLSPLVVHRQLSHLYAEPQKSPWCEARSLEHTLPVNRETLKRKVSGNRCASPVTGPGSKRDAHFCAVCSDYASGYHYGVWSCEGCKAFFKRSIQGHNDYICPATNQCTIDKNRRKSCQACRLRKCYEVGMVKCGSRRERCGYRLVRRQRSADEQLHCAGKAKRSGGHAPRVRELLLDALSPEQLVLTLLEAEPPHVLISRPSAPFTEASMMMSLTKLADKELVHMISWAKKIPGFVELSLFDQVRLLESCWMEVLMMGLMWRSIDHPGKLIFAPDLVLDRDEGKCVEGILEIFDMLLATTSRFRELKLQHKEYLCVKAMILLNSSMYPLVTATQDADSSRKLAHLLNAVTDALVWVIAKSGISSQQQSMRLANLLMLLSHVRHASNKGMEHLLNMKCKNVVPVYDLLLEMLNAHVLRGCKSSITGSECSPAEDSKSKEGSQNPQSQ
Chain of Androgen receptor (Homo sapiens) (P10275 whole entry, looked up): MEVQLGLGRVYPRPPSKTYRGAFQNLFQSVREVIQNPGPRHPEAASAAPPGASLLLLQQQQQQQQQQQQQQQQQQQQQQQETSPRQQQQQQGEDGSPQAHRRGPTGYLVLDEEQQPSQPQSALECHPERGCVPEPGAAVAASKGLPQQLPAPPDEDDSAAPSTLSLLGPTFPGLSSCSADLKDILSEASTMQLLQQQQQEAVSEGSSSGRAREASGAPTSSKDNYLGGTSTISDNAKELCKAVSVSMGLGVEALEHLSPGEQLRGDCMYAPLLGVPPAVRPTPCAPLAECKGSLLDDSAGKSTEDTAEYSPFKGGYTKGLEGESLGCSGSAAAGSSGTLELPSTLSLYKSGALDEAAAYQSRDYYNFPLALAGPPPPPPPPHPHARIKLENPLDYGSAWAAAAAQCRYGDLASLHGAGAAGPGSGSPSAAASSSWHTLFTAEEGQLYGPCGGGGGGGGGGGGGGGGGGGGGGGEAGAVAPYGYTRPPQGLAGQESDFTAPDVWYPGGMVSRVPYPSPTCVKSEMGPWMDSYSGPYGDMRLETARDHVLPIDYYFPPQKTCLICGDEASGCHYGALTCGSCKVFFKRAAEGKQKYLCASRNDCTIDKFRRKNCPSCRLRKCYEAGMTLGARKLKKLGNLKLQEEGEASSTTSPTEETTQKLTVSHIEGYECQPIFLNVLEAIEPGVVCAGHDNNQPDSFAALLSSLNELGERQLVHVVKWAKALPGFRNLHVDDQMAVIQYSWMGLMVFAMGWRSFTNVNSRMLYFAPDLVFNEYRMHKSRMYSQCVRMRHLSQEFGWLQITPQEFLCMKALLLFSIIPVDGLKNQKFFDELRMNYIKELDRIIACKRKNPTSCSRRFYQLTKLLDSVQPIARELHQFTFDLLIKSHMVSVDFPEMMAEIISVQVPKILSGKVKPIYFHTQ

## COC(=O)/C=C/C(C)=C\C=C\C(C)=C\C=C\C=C(C)\C=C\C=C(C)\C=C\C(=O)O
[1]
  Potency: inactive
[2]
  Potency: inactive
[3]
  Potency: inactive
[4]
  Potency: inactive
[5]
  Potency: inactive
[6]
  Potency: inactive
[7]
  Potency: inactive
[8]
  Potency: inactive
[9]
  outcome: inactive
[10]
  Potency: inactive
[11]
  Potency: inactive
[12]
  Potency: inactive
[13]
  Potency: inactive
[14]
  Potency: inactive
[15]
  outcome: inactive
[16]
  outcome: inactive
[17]
  outcome: inactive
[18]
  outcome: inactive

## CCOC(=O)CC(O)(CC(=O)OCC)C(=O)OCC
[1]
  Potency: inactive
[2]
  Potency: 68600 nM (active)
[3]
  Potency: inactive
[4]
  Potency: inactive
[7]
  Potency: inactive
[8]
  Potency: inactive
[9]
  outcome: inactive
[10]
  Potency: inactive
[11]
  Potency: inactive
[12]
  Potency: inactive
[19]
  Potency: inactive
[14]
  Potency: inactive
[15]
  outcome: inactive
[16]
  outcome: inactive
[17]
  outcome: inactive

## CCCc1ccc(OC)cc1
[1]
  Potency: inactive
[2]
  Potency: inactive
[4]
  Potency: inactive
[20]
  Potency: inactive
[5]
  Potency: inactive
[6]
  Potency: inactive
[8]
  Potency: inactive
[9]
  outcome: inactive
[11]
  Potency: inactive
[12]
  Potency: inactive
[19]
  Potency: inactive
[14]
  Potency: inactive
[15]
  outcome: inactive
[16]
  outcome: inactive
[17]
  outcome: inactive
[18]
  outcome: inactive

## O=C1c2ccccc2C(=O)C1c1ccc2ccccc2n1
[1]
  Potency: 121 nM (active)
[2]
  Potency: inactive
[3]
  Potency: inactive
[20]
  Potency: inactive
[5]
  Potency: inactive
[9]
  outcome: inactive
[10]
  Potency: inactive
[12]
  Potency: inactive
[13]
  Potency: inactive
[19]
  Potency: inactive
[14]
  Potency: inactive
[15]
  outcome: inactive
[16]
  outcome: inactive
[17]
  outcome: inactive
[18]
  outcome: inactive

## CCN(CC)CC(=O)OCC(=O)[C@@]1(O)CC[C@H]2[C@@H]3CCC4=CC(=O)CC[C@]4(C)[C@H]3[C@@H](O)C[C@@]21C
[1]
  Potency: inactive
[2]
  Potency: inactive
[3]
  Potency: inactive
[20]
  Potency: inactive
[6]
  Potency: 211 nM (active)
[7]
  Potency: inactive
[8]
  Potency: inactive
[9]
  outcome: inactive
[11]
  Potency: inactive
[19]
  Potency: inactive
[14]
  Potency: inactive
[15]
  outcome: inactive
[16]
  outcome: inactive
[17]
  outcome: inactive
[18]
  outcome: inactive

## Cc1ccc2c(Cl)cc(Cl)c(O)c2n1
[1]
  Potency: inactive
[2]
  Potency: inactive
[3]
  Potency: inactive
[4]
  Potency: inactive
[5]
  Potency: inactive
[6]
  Potency: inactive
[8]
  Potency: inactive
[9]
  outcome: inactive
[11]
  Potency: inactive
[12]
  Potency: inactive
[13]
  Potency: inactive
[19]
  Potency: inactive
[14]
  Potency: inactive
[15]
  outcome: inactive
[16]
  outcome: inactive
[17]
  outcome: inactive
[18]
  outcome: inactive

## Nc1ccccc1Nc1ccccc1
[1]
  Potency: inactive
[2]
  Potency: 2740 nM (active)
[3]
  Potency: inactive
[20]
  Potency: inactive
[5]
  Potency: inactive
[12]
  Potency: inactive
[14]
  Potency: inactive
[15]
  outcome: inactive
[16]
  outcome: inactive
[17]
  outcome: inactive
[18]
  outcome: inactive

## CC(=O)c1ccc(Cl)c(Cl)c1Cl
[1]
  Potency: inactive
[2]
  Potency: inactive
[3]
  Potency: inactive
[4]
  Potency: inactive
[7]
  Potency: inactive
[8]
  Potency: inactive
[9]
  outcome: inactive
[10]
  Potency: inactive
[11]
  Potency: inactive
[19]
  Potency: inactive
[14]
  Potency: inactive
[15]
  outcome: inactive
[16]
  outcome: inactive
[17]
  outcome: inactive
[18]
  outcome: inactive

## CC(C)Cc1nccs1
[1]
  Potency: inactive
[2]
  Potency: inactive
[4]
  Potency: inactive
[20]
  Potency: inactive
[5]
  Potency: inactive
[7]
  Potency: inactive
[9]
  outcome: inactive
[10]
  Potency: inactive
[11]
  Potency: inactive
[13]
  Potency: inactive
[19]
  Potency: inactive
[14]
  Potency: inactive
[15]
  outcome: inactive
[16]
  outcome: inactive
[17]
  outcome: inactive
[18]
  outcome: inactive
